Screening results: PubChem BioAssay, Sanford-Burnham Center for Chemical Genomics
The list is not random: actives were taken first. Their share in the collection is about 28%.
CYP2C19 inh – inhibitors of human CYP2C19; P33261; CYP2C19 Supersomes, luciferin-H EGE luminescence, 30 min; inhibition, % at 5 µM; 96,000 compounds, 21% hits; AID 778;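 active = CYP2C19 inhibition above a set limit at 5 µM in the primary screen, cut at about 50% in these data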
CYP2C19 activ – cytochrome P450 2C19 (human) activation | recombinant CYP2C19, luciferin-H EGE luminescence; hits give high values; 0 = fully inhibited enzyme, 1 = untreated enzyme | activation factor at 5 µM | 96,000 tested, under 10 active;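 active = activation factor of at least 2 at 5 µM in the primary screen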
Pyk2 oligo antag – Pyk2 (human) oligomerization antagonism | Q14289 | Q293 cells, Pyk2 FERM NanoBiT luminescence; hits give low values | z-score (the deposit names both 25 µM and 10 µM) | 99,000 compounds, 0.83% hits;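 active = Z-score of -3 or lower, scaled per plate to the spread of control and sample wells; inactive = z-score above -3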;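 also: negative z-score means lost luminescence so less FERM oligomerization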
CYP2C9 activ – increases human cytochrome P450 2C9 activity; recombinant CYP2C9, luciferin-H conversion, luminescence; hits give high values; factor 1 = untreated enzyme, 0 = blocked; activation factor at 5 µM; 96,000 compounds, 1.4% hits; AID 1024;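 active = activation factor of 2 or more for CYP2C9 at a 5 µM dose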
CYP2C9 inh – blocks human cytochrome P450 2C9; P11712; CYP2C9 Supersomes, luciferin-H conversion, luminescence; 96,000 compounds, 20% hits; inhibition, % at 5 µM;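 active = blocking of liver enzyme CYP2C9 beyond about 50% at 5 µM, limit read from the data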
Of the large screens only hits and unclear results are named; the others gave an inactive call.

CN(C)S(=O)(=O)c1ccc(Cl)c(C(=O)NCc2ccco2)c1	none
CCOc1c(Cl)cc(C(=O)Nc2ccccc2C(=O)O)cc1Cl	Pyk2 oligo antag -4, CYP2C9 inh 59
Cc1cc([N+](=O)[O-])nn1CC(=O)NCc1cccs1	none
Cc1ccc(C)c(NC(=O)Cn2nnc(C(=O)NCc3cccs3)c2N)c1	none
N#Cc1cccc(NC(=O)CN2NS(=O)(=O)c3ccccc3C2=O)c1	none
CCOc1ccccc1CN(Cc1ccco1)S(=O)(=O)c1ccc(-n2cnnn2)c(OC)c1	CYP2C19 inh 94, CYP2C9 inh 68
COc1ccccc1C1(CC(=O)N2CCCCC2)CCOC(C(C)C)C1 (stereo not drawn)	CYP2C19 inh 50
CC12CCC(C(=O)Nc3ccccc3)(C/C1=N\O)C2(C)C (stereo not drawn)	CYP2C19 inh 78
Cc1c(C(=O)N2CCc3ccccc3C2)sc2nc(-c3ccccc3)cn12	CYP2C19 inh 59, CYP2C9 inh 53
COc1ccccc1OCC(=O)Nc1cccc(N(C)S(C)(=O)=O)c1	CYP2C19 inh 83
CCC(=O)Nc1cccc(-c2nnc(SCC(=O)c3ccccc3)n2C)c1	none
CCC1CCCCN1C(=O)CSc1nnc(-c2cccs2)o1 (stereo not drawn)	CYP2C19 inh 98
Cc1cccc(C(C)(C)C)c1OCCn1ccnc1	CYP2C19 inh 98, CYP2C9 inh 66
COCCCNC(=O)c1cn(Cc2c(F)cccc2Cl)nn1	none
O=C1CCCN1CCNC(=S)Nc1ccccc1	CYP2C9 inh 52.2
O=C(C1CCC(=O)N1Cc1ccccc1Cl)N1CCN(c2cccc(Cl)c2)CC1 (stereo not drawn)	none
COc1ccc(S(=O)(=O)N2CCCCCC2)cc1C(=O)OCC(=O)NCC(C)C	none
CCOc1ccc(S(=O)(=O)Nc2ccc(S(=O)(=O)N3CCCCC3)cc2)cc1	CYP2C19 inh 53, CYP2C9 inh 86
O=C(NCCc1ccccc1)C1CC(c2ccccc2O)=NO1 (stereo not drawn)	CYP2C19 inh 87.1
CCc1ccc(-c2cc(C(F)(F)F)n3nc(C(=O)Nc4cnn(Cc5ccc(C)cc5)c4)cc3n2)s1	none
C=CCN1CC(c2nc3ccccc3n2Cc2cccc3ccccc23)CC1=O (stereo not drawn)	CYP2C9 inh 60
CCN1CCN(C(=O)C2c3cc(OC)c(OC)cc3C(=O)N(C)C2c2ccc(SC)cc2)CC1 (stereo not drawn)	none (no result: CYP2C19 inh, CYP2C19 activ, CYP2C9 activ, CYP2C9 inh)
N#Cc1ccc(C(=O)NCC(c2ccco2)N2CCCCC2)cc1 (stereo not drawn)	none
CCc1c(C)sc2nc(C(C)C)nc(SCC(=O)N3CCc4ccccc4C3)c12	CYP2C9 inh 97 (no result: Pyk2 oligo antag)
CCOC(=O)CC1C(=O)NCCN1Cc1cccc(OC)c1 (stereo not drawn)	CYP2C9 inh 75 (no result: Pyk2 oligo antag)
CC1(C)CC(=O)C2=C(C1)N(c1ccccc1)C(N)=C(C#N)C2c1ccccc1 (stereo not drawn)	none (no result: CYP2C19 inh, CYP2C19 activ, CYP2C9 activ, CYP2C9 inh)
C[C@@]12CC(=O)NC1N(C(=O)c1cccc(C(F)(F)F)c1)C(c1ccccc1O)C2 (stereo partly drawn)	CYP2C19 inh 56, CYP2C9 inh 69
O=C1CC(c2ccc(S(=O)(=O)Nc3cc(C(F)(F)F)cc(C(F)(F)F)c3)cc2)CN1 (stereo not drawn)	CYP2C9 inh 78.6
O=C1c2ccccc2NC(c2ccccc2)N1c1ccc(O)cc1 (stereo not drawn)	none
CC(=O)Nc1ccc(S(=O)(=O)NCc2ccc(C)cc2)cc1	CYP2C19 inh 60
O=C(CN1CCc2ccccc2C1)NCc1ccco1	CYP2C19 inh 92.7
COc1ccc(OCc2cccc(C(=O)Nn3cc([N+](=O)[O-])cn3)c2)cc1	none (no result: CYP2C19 inh, CYP2C19 activ, CYP2C9 activ, CYP2C9 inh)
COc1ccc(S(=O)(=O)N(CC(=O)NCC2CCCO2)c2ccc(F)cc2)cc1OC (stereo not drawn)	CYP2C19 inh 53.2
Cc1c(NC(=O)CC2CC(C)OC2=O)c(=O)n(-c2ccccc2)n1C (stereo not drawn)	none (no result: CYP2C19 inh, CYP2C19 activ, CYP2C9 activ, CYP2C9 inh)
COc1ccc(/C=N/n2c(N)c(S(=O)(=O)c3cccs3)c3nc4ccccc4nc32)cc1OC	CYP2C9 inh 77
CCOCCCn1c(-c2ccc(Cl)cc2)n[nH]c1=S	CYP2C19 inh 84.0, CYP2C9 inh 50.6
O=c1[nH]c(Nc2ccc(F)cc2)cc2ccccc12	CYP2C19 inh 86.1, CYP2C9 inh 77.6
CC1=CC(C)(C)N(C(=O)CSc2nnc(-c3ccc(C)cc3)o2)c2ccc(C)cc21	CYP2C19 inh 96.2, CYP2C9 inh 94.8
CCCCc1nc(S(=O)(=O)c2ccc(Cl)cc2)c(N2CCOCC2)o1	none (no result: CYP2C19 inh, CYP2C19 activ, CYP2C9 activ, CYP2C9 inh)
CC1Cc2ccccc2N1C(=O)Cn1c(=O)cc(O)c2ccccc21 (stereo not drawn)	none
O=C1CCN2C=Nc3cccc4ccc1c2c34	none
CCOC(=O)c1c(-c2ccccc2)oc2ccc(O)c(CN3CCN(C)CC3)c12	none (no result: CYP2C19 inh, CYP2C19 activ, CYP2C9 activ, CYP2C9 inh)
Cc1ccc2oc(C(Cl)(Cl)Cl)cc(=O)c2c1	CYP2C19 inh 53.4
COc1ccccc1NC(=O)CSc1nnc(-c2ccccc2)o1	CYP2C19 inh 59.1 (no result: Pyk2 oligo antag)
O=C(NCc1ccco1)C1(c2ccccc2)CCCC1	CYP2C19 inh 57.0
COc1ccccc1N(CC(=O)NCc1ccccc1)S(C)(=O)=O	none
COc1ccc(S(=O)(=O)N2CCCC(C(=O)N3CCCCCC3)C2)cc1 (stereo not drawn)	CYP2C19 inh 79.6
CC(=O)c1ccc(N(C(=O)Cc2c[nH]c3ccccc23)C(C(=O)NC2CCCCC2)c2cccs2)cc1 (stereo not drawn)	CYP2C19 inh 64.7, CYP2C9 inh 57.8
CCOc1ccc(C2CC(c3ccccc3)Nc3nc(N)nn32)cc1 (stereo not drawn)	CYP2C9 inh 51
COc1ccc(C)cc1S(=O)(=O)N1CCN(S(=O)(=O)c2cc(C)ccc2OC)CC1	CYP2C19 inh 75.4, CYP2C9 inh 86.9
O=S(=O)(c1ccc2c(c1)OCCO2)N1CCN(Cc2ccc3c(c2)OCO3)CC1	CYP2C19 inh 94, CYP2C9 inh 89
C=CCNc1nc2ccccc2nc1NS(=O)(=O)c1cccs1	CYP2C9 inh 92.9
CCOC(=O)C(NC(C)=O)(Nc1ccc(F)cc1)C(F)(F)F (stereo not drawn)	CYP2C19 inh 63
COc1cccc(-c2[nH]nc3c2C(c2ccoc2)C(C#N)=C(N)O3)c1 (stereo not drawn)	CYP2C19 inh 86.9
CCOc1ccc(C)cc1S(=O)(=O)Nc1cccnc1	none (no result: CYP2C19 inh, CYP2C19 activ, CYP2C9 activ, CYP2C9 inh)
C/C(N)=C(/C#N)C(=O)COC(=O)COc1ccc(Cl)cc1	none
O=C(O)c1ccccc1C(=O)OCc1ccccc1	none
CC(=O)NC1=C(C#N)C(c2ccccc2)c2c(ccc3ccccc23)O1 (stereo not drawn)	CYP2C19 inh 91.0, CYP2C9 inh 95.4
CCN=C(NCC)SC1CC(=O)N(c2cccc(OCC)c2)C1=O (stereo not drawn)	CYP2C19 inh 76, CYP2C9 activ 2.1
Nc1ncncc1-c1ccc([N+](=O)[O-])cc1	none
CCn1c(SCC(=O)Nc2sc3c(c2C(N)=O)CCC(C)C3)nnc1-c1ccco1 (stereo not drawn)	none
Cc1ccc(NC(=O)CS(=O)CC(=O)NCCCc2ccccc2)cc1Cl (stereo not drawn)	none
